Assay in all cases: DAPPL (digital affinity profiling via proximity ligation, sequencing); 10 mM Tris-HCl pH 7.5, 50 mM NaCl, 1 mM DTT, 4% glycerol, room temperature, 30 min; GST-TFs on glutathione beads, 16-mer random dsDNA library, 0.1% formaldehyde crosslink after washing; high values mean tight binding
One test has as its target T1, FEV (Homo sapiens, UniProt Q99581 1-238).
T1 sequence: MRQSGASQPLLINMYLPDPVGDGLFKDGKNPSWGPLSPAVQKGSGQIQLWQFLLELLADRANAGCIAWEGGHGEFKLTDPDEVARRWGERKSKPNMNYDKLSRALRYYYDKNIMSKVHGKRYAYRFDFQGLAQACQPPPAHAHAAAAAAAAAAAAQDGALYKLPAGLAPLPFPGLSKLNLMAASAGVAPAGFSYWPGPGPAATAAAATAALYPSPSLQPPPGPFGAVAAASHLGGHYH
As to conditions: protein: recombinant; tags: N-terminal GST; dsDNA, one strand shown. In a few lines: (§1)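 In yeast, human transcription factors were expressed with a GST fusion, then pulled down on glutathione beads and given DNA barcodes. Pooled with a tag-only sample, they were exposed to 200 nmole of a 16-mer random double-stranded DNA library (Tris/NaCl/DTT/glycerol buffer, room temperature, 30 min), washed, crosslinked with 0.1% formaldehyde, proximity-ligated using BsaI/T4 ligase for 1 h at 37 °C, PCR-amplified and read on an Illumina NextSeq500. Each hexamer's frequency of reads for a factor, divided by the matching frequency for the tag-only sample, gives the binding signal.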

The target of a further test is ETV5 (Homo sapiens, UniProt P41161 1-510). The settings on record: protein: recombinant; tags: N-terminal GST; dsDNA, one strand shown. The method, boiled down:
as §1

The target of another test is HSF1 (Homo sapiens, UniProt Q00613 1-529). The settings on record: protein: recombinant; tags: N-terminal GST; chain copies: 3; dsDNA, one strand shown. In a few lines: as §1
Sequence of HSF1 (Q00613 whole entry): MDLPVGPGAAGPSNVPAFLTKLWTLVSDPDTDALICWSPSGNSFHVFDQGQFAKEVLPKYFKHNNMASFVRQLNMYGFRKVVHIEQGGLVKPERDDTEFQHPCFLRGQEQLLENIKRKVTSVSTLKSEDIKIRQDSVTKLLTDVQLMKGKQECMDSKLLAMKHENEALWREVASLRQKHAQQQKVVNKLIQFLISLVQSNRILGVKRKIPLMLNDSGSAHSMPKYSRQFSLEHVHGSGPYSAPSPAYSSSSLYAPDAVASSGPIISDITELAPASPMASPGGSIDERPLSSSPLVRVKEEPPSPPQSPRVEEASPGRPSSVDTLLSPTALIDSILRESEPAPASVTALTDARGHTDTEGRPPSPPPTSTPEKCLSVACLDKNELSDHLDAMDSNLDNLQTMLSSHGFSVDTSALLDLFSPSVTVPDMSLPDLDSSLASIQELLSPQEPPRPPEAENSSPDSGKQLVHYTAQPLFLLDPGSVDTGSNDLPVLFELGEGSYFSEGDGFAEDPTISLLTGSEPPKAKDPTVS
The target of another test is T2, SPIC (Homo sapiens, UniProt Q8N5J4 1-248).
T2 sequence: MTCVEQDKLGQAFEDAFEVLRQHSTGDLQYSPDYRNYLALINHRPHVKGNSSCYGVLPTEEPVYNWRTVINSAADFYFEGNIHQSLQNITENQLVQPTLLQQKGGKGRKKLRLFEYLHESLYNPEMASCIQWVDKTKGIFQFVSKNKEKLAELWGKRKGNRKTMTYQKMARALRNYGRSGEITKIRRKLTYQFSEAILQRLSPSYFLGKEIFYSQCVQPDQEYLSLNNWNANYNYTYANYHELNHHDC
The settings on record: protein: recombinant; tags: N-terminal GST; dsDNA, one strand shown. The method, boiled down:
as §1

The target in a further test is ELF4 (Homo sapiens, UniProt Q99607 1-663). As to conditions: protein: recombinant; tags: N-terminal GST; dsDNA, one strand shown. In a few lines: as §1
Sequence of ELF4 (Q99607 whole entry): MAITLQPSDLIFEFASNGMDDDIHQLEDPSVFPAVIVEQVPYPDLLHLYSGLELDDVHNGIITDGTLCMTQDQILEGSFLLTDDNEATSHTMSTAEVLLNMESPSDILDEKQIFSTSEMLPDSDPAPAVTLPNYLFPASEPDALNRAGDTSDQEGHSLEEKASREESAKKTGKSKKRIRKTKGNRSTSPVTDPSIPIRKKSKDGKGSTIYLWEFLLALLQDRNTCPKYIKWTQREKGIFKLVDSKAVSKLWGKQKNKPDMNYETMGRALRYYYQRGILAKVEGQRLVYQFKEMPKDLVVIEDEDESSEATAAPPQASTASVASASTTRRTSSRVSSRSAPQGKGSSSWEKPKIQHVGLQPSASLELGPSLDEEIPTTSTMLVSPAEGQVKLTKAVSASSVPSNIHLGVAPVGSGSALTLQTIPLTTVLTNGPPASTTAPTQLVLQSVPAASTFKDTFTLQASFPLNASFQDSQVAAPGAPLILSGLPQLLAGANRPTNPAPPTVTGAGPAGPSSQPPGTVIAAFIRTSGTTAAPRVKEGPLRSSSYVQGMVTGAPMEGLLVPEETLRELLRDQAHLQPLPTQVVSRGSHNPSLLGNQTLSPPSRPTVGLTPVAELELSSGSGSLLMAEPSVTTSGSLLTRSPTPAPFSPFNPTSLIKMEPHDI
In the next test the target is T3, ELK4 (Homo sapiens, UniProt P28324-2 1-405).
T3 sequence: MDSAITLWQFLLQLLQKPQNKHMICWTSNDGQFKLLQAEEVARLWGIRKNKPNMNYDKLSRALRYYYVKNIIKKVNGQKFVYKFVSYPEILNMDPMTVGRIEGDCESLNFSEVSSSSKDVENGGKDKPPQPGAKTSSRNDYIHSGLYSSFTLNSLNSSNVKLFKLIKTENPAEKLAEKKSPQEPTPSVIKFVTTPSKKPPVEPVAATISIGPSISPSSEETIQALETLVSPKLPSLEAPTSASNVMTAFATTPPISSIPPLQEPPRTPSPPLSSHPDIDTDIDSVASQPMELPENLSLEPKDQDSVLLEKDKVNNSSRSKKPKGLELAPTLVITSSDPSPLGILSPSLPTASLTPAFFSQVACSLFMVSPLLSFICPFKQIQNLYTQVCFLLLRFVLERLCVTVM
The settings on record: protein: recombinant; tags: N-terminal GST; dsDNA, one strand shown. In a few lines: as §1

The target of the next test is T4, ETV2 (Homo sapiens, UniProt O00321 1-342).
T4 sequence: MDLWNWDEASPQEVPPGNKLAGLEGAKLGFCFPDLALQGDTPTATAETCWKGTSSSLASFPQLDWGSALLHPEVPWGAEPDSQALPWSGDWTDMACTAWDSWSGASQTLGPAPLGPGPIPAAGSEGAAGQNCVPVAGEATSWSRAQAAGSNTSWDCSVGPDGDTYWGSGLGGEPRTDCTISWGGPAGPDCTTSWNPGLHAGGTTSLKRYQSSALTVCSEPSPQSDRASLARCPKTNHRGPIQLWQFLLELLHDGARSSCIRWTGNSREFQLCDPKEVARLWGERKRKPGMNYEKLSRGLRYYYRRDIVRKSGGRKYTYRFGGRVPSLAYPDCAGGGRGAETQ
The settings on record: protein: recombinant; tags: N-terminal GST; dsDNA, one strand shown. In a few lines: as §1

The target in a further test is T5, ELF3 (Homo sapiens, UniProt P78545 1-371).
T5 sequence: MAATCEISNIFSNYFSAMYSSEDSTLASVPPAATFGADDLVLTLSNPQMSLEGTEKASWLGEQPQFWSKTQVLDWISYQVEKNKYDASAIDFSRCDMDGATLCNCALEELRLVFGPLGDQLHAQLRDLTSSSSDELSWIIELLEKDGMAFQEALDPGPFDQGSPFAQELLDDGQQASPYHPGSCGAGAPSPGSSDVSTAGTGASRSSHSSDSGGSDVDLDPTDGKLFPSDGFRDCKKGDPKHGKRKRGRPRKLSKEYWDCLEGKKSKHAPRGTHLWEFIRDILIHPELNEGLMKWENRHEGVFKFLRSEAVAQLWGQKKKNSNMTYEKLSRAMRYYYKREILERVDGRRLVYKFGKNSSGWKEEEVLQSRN
As to conditions: protein: recombinant; tags: N-terminal GST; dsDNA, one strand shown. The method, boiled down:
as §1

A further test deals with CRX (Homo sapiens, UniProt O43186 1-299). The settings on record: protein: recombinant; tags: N-terminal GST; dsDNA, one strand shown. In a few lines:
as §1

In a further test the target is ETV1 (Homo sapiens, UniProt P50549 1-477). The settings on record: protein: recombinant; tags: N-terminal GST; dsDNA, one strand shown. In a few lines:
as §1

Another test concerns the target T6, ERF (Homo sapiens, UniProt P50548 1-548).
T6 sequence: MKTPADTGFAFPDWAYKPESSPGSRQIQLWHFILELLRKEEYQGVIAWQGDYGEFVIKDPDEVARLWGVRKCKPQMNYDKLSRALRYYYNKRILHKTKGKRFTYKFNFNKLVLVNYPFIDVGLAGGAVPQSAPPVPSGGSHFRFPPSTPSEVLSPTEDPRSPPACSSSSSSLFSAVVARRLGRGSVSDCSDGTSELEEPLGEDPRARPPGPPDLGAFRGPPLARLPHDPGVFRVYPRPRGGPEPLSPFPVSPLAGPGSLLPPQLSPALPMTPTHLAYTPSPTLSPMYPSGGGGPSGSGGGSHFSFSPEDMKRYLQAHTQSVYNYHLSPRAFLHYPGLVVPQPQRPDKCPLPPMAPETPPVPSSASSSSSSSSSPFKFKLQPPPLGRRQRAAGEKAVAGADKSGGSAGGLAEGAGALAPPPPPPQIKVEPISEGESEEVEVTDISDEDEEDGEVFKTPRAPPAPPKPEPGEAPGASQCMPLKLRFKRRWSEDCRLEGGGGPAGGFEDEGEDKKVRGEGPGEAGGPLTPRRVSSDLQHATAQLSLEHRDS
The settings on record: protein: recombinant; tags: N-terminal GST; dsDNA, one strand shown. The method, boiled down: as §1

The next test deals with T7, ETV3L (Homo sapiens, UniProt Q6ZN32 1-361).
T7 sequence: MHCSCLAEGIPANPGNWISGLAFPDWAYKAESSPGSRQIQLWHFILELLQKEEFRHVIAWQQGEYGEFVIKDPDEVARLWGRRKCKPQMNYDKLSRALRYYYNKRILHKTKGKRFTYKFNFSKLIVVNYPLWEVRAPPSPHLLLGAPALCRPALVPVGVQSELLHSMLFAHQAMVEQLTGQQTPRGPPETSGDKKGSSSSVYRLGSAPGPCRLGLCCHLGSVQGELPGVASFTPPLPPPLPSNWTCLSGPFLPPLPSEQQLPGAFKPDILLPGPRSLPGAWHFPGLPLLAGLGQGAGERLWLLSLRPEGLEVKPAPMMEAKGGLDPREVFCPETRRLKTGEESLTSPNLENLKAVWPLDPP
As to conditions: protein: recombinant; tags: N-terminal GST; dsDNA, one strand shown. In a few lines:
as §1

The target in another test is T8, ETS2 (Homo sapiens, UniProt P15036 1-469).
T8 sequence: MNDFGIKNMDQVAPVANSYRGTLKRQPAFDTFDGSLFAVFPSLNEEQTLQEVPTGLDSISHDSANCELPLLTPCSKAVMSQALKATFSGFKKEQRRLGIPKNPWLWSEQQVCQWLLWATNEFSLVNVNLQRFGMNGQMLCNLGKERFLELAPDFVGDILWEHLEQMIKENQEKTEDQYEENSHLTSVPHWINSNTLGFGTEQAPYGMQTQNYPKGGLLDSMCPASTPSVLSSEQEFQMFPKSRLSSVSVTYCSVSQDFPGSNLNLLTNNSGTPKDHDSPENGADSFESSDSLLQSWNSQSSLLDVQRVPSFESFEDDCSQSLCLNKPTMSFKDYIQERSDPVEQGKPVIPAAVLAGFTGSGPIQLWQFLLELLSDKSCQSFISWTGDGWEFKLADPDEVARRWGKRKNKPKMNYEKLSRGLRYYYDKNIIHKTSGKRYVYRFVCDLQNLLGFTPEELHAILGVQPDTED
The settings on record: protein: recombinant; tags: N-terminal GST; dsDNA, one strand shown. In a few lines:
as §1

For the next test, the target named is T9, SPDEF (Homo sapiens, UniProt O95238 1-335).
T9 sequence: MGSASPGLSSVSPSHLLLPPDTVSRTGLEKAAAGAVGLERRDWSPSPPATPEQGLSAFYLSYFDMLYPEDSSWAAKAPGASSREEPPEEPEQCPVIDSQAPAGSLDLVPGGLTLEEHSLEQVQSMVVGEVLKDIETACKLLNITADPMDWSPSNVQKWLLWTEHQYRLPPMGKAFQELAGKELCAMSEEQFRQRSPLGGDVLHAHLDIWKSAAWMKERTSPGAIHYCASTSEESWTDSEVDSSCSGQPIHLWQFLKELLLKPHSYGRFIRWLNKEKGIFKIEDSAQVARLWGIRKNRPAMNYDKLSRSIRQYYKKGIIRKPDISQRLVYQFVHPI
As to conditions: protein: recombinant; tags: N-terminal GST; dsDNA, one strand shown. The method, boiled down:
as §1

The target in the next test is T10, ETV7 (Homo sapiens, UniProt Q9Y603 1-341).
T10 sequence: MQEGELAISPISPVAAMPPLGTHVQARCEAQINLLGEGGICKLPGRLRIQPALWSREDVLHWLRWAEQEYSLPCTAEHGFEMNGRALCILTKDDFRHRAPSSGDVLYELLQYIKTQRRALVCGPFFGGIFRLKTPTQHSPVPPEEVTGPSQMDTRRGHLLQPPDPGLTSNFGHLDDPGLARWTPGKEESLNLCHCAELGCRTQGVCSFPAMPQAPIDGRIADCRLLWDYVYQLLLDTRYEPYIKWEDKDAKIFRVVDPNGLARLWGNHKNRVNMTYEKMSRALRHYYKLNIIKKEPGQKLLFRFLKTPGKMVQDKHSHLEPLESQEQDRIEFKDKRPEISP
As to conditions: protein: recombinant; tags: N-terminal GST; dsDNA, one strand shown. In a few lines:
as §1

In the next test the target is T11, ELF5 (Homo sapiens, UniProt Q9UKW6-2 1-255).
T11 sequence: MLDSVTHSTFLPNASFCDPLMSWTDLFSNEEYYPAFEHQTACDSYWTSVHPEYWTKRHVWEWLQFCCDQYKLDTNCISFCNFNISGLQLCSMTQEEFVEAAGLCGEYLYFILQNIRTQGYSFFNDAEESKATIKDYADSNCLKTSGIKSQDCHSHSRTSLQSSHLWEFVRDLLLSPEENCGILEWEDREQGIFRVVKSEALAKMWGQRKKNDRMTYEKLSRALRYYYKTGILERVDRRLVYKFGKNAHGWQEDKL
The settings on record: protein: recombinant; tags: N-terminal GST; dsDNA, one strand shown. In a few lines: as §1

A further test has as its target T12, ETV3 (Homo sapiens, UniProt P41162-2 1-143).
T12 sequence: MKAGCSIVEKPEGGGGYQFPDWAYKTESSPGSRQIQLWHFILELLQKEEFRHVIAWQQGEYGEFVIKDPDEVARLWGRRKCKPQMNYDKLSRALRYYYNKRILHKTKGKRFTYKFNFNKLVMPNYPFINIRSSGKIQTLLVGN
As to conditions: protein: recombinant; tags: N-terminal GST; dsDNA, one strand shown. In a few lines: as §1

For a further test, the target named is ETV6 (Homo sapiens, UniProt P41212 1-452). As to conditions: protein: recombinant; tags: N-terminal GST; dsDNA, one strand shown. The method, boiled down: as §1
Sequence of ETV6 (P41212 whole entry): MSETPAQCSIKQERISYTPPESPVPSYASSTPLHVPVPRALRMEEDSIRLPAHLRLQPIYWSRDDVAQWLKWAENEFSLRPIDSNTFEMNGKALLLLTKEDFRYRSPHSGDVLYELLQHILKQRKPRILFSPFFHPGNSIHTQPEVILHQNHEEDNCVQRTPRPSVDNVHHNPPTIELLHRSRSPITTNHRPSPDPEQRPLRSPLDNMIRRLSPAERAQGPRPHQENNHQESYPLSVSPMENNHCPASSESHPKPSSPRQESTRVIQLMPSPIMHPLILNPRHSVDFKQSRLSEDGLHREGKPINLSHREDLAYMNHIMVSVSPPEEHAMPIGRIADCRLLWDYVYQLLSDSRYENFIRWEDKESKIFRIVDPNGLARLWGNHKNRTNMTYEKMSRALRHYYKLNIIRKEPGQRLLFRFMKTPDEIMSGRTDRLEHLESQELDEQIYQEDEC

Sequence of CRX (O43186 whole entry): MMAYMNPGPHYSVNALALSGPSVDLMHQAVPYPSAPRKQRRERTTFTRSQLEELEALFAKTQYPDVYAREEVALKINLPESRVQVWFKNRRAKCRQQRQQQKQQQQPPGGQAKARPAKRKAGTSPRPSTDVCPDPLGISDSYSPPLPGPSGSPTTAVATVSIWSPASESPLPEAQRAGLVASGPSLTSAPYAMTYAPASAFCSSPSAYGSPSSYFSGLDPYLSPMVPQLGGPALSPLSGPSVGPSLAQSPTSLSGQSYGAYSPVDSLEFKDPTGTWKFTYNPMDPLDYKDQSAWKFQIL
Sequence of ETV1 (P50549 whole entry): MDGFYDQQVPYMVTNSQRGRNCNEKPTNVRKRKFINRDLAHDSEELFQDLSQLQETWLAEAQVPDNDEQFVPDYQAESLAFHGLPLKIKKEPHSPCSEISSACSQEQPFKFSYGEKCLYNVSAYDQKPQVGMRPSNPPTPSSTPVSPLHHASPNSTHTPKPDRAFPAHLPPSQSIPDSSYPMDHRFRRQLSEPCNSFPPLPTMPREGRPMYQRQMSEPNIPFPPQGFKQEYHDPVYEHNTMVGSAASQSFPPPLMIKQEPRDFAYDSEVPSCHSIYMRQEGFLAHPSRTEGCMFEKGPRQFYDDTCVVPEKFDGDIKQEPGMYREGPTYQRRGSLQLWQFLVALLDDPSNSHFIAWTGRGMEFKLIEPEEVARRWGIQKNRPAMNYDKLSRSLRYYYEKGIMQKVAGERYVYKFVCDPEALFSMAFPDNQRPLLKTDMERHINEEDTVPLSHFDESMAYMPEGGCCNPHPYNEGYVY
Sequence of ETV5 (P41161 whole entry): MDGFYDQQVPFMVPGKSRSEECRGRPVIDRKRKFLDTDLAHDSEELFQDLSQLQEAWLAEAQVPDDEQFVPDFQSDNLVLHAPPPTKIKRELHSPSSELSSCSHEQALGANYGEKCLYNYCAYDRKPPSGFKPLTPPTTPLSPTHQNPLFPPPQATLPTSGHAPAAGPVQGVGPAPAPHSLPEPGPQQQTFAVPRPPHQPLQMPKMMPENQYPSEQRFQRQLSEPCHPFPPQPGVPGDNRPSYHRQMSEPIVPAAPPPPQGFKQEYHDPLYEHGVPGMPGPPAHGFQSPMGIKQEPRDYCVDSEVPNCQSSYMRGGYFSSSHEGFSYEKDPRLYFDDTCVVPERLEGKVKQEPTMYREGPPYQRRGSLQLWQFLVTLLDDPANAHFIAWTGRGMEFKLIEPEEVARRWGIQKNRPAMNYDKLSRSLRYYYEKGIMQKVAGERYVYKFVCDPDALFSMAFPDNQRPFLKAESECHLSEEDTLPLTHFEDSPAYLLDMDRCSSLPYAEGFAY

Take ACATGC: the binding signal was 1.3 fold enrichment (6-mer frequency, TF over GST control) with FEV; 1.25 fold enrichment (6-mer frequency, TF over GST control) with ETV5; 1.1 fold enrichment (6-mer frequency, TF over GST control) in the test with HSF1; 1.27 fold enrichment (6-mer frequency, TF over GST control) in the test with SPIC; 1.26 fold enrichment (6-mer frequency, TF over GST control) in the test with ELF4; 1.2 fold enrichment (6-mer frequency, TF over GST control) with ELK4. Further, the binding signal with ETV2 was 1.44 fold enrichment (6-mer frequency, TF over GST control); with ELF3, 1.28 fold enrichment (6-mer frequency, TF over GST control); with CRX, 1.03 fold enrichment (6-mer frequency, TF over GST control); with ETV1, 1.3 fold enrichment (6-mer frequency, TF over GST control); with ERF, 1.37 fold enrichment (6-mer frequency, TF over GST control); with ETV3L it was 1.26 fold enrichment (6-mer frequency, TF over GST control). For the same sequence, the binding signal is 1.25 fold enrichment (6-mer frequency, TF over GST control) with ETS2; 1.24 fold enrichment (6-mer frequency, TF over GST control) with SPDEF; 1.23 fold enrichment (6-mer frequency, TF over GST control) with ETV7; 1.23 fold enrichment (6-mer frequency, TF over GST control) in the test with ELF5; 1.22 fold enrichment (6-mer frequency, TF over GST control) with ETV3; 1.45 fold enrichment (6-mer frequency, TF over GST control) in the test with ETV6.

These data come from paper PMC7862700, “An all-to-all approach to the identification of sequence-specific readers for epigenetic DNA modifications on cytosine”.
